# Sfp PPTase inh – inhibitors of Bacillus subtilis Sfp phosphopantetheinyl transferase; Q9F4F7; Biochemical Sfp PPTase activity, qHTS; Potency, µM, most hits filed as inhibitors; 310,000 compounds, 3.5% hits;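 also: the enzyme is Sfp with the accession as filed and its product quenches rhodamine fluorescence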
#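 Fluorescence-quenching assay with 15 nM Sfp, 5 uM rhodamine-CoA and 12.5 uM BHQ-2-labelled ybbR peptide in pH 7.6 Hepes/MgCl2 buffer. Enzyme was pre-incubated with compound for 15 min at room temperature. Rate was taken from the 30-min fluorescence change (525/598 nm).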
# VDR inhibitor – inhibitors of human vitamin D receptor | P11473 | Potency, µM, hits mostly inhibitors | 400,000 compounds, 0.93% hits | VDR-SRC2-3 peptide fluorescence polarization, 2 h
# Target sequence (P11473 whole entry, looked up): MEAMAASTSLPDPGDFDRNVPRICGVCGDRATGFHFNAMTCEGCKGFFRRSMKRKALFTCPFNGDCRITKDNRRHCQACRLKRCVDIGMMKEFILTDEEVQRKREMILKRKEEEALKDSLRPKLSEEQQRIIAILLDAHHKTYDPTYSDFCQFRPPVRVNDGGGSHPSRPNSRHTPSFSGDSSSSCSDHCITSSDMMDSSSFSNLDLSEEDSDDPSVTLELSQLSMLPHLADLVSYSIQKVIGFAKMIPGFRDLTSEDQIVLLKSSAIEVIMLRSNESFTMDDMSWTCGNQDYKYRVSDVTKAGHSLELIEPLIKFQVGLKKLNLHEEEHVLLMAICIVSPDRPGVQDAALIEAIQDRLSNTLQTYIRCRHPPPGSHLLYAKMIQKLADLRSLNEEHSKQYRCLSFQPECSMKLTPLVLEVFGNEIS
#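 Compounds are added to VDR with labelled SRC2-3 coactivator peptide and held 2 h at room temperature. Inhibition of the VDR–peptide interaction is then read as a change in fluorescence polarization.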
# PLK1 PBD block – PLK1 (human) polo-box domain binding inhibition; P53350; 360,000 compounds, 2.8% hits; Potency, µM, hits mostly inhibitors; Plk1 PBD binding of FITC phosphopeptide, fluorescence polarization; also: series mostly up to about 57 µM; nearly all actives have a fitted effect of over 65% in size
# G9a block – blocks human histone lysine methyltransferase G9a; Q96KQ7; G9a H3K9 monomethylation, AlphaScreen, 2 h; Potency, µM (highest dose often 102 µM), most hits filed as inhibitors; 350,000 compounds, 8.8% hits; AID 504332; also: nearly all actives have a fitted effect of over 75% in size
# Target sequence (Q96KQ7 913-1193 limits assumed): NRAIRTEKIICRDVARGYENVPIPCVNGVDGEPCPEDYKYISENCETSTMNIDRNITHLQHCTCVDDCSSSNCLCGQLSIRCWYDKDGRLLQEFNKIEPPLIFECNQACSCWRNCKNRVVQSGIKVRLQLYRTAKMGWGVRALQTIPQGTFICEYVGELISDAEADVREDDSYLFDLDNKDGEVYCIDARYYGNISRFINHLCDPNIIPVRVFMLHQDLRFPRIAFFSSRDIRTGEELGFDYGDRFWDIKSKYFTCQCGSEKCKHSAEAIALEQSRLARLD
#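 Readings reflect AlphaScreen signal from monomethyl-H3K9 antibody detection. HMT at 20 nM; substrate b-H3K9 500 nM; cofactor SAM 20 uM; 2 h RT reaction; compounds tested as titrations in qHTS with 15 min preincubation.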
# MmCpn inh – M. maripaludis TRiC chaperonin inhibition. AID 504842. 330,000 compounds, 0.031% hits. purified Mm-Cpn ATPase, ADP Transcreener TR-FRET. Potency, µM (highest dose often 76.9 µM), most hits filed as inhibitors; also: nearly all actives have a fitted effect of over 80% in size
#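 TR-FRET (320 nm excitation; 590 and 665 nm emission) reports ADP made from 10 uM ATP by 25 nM enzyme; compounds were preincubated 10 min, reaction run 30 min, both at 37°C.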
# CCT modulator – cytosolic chaperonin activity modulation; purified chaperonin ATPase assay, HTRF ADP detection, 30 min; AID 651819; 360,000 compounds, 0.3% hits; activity change, % (concentration not given with the values), hits read low; in the data active = activity change below about -30%
#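 ATPase activity: ADP formed was measured by HTRF Transcreener (665/615 nm ratio) after 30 min at 37 deg C with 10 uM ATP. Compounds screened at one 76 uM concentration against 40 or 20 nM TRiC in Tris pH 7.4/KCl/MgCl2/DTT buffer.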
# Hits are given with their value; - = inactive; ? = inconclusive; . = no result shown; [ ] = remark or other dose. Rows were chosen to be rich in hits. Some 10% of all compounds tested hit in one or more screens of this group. Unless noted, calls follow the shape of the dose curve; as a rule, active = well fitted curve in the direction sought with a large enough effect; inconclusive = small, poorly fitted or top-dose-only effect, or another doubt; inactive = no such curve, though single readings can be large; an effect the other way counts as inactive or inconclusive.
SMILES,Sfp PPTase inh,VDR inhibitor,PLK1 PBD block,G9a block,MmCpn inh,CCT modulator
Cc1cc(C)cc(NC(=O)[C@H](NC(=O)[C@@H]2Cc3ccccc3CN2)c2ccccc2)c1,?,-,-,79.4µM,-,-
CC(C)Oc1ccc(CNC(=O)c2ccc(NC(=O)N3CCSc4ncccc43)cc2)cc1,.,-,.,-,.,.
COc1cccc(-c2ccc3c(N)c(C(=O)Nc4ccccc4C)sc3n2)c1,.,-,.,-,.,.
COc1ccc(Cl)cc1NC(=O)Cn1c(=O)n(-c2ccc(C)cc2)c(=O)c2ccc(C(=O)NCc3ccccc3Cl)cc21,.,-,.,-,.,.
Cc1ccccc1-c1ccc2ncnc(N(C)Cc3ccco3)c2c1,?,32µM,.,-[0.501 µM],.,.
Cc1cc(C)c(C#N)c(Nc2cccc(C)c2C)n1,-,-,-,-,-,-43.7
Cc1ccc(C)c(NC(=O)CSc2nnc(CSc3nc(C)cc(C)n3)n2Cc2ccco2)c1,44.7µM,-,-,?,-,-
Nc1nccc(/C=C/c2c(Cl)cccc2Cl)n1,-,-,-,-,-,-
CCOc1ccc(NC2c3ccccc3C(=O)N2Cc2ccco2)cc1 (stereo unspecified),-,-,-,44.7µM,-,-
CN(C)c1ccc(CN(Cc2ccco2)C(=O)c2ccc(F)cc2)cc1,.,-,.,12.6µM,.,.
c1ccc(CSc2nc3ccccc3[nH]2)cc1,-,-,-,-,-,-
CC(C)C[C@@H](CNCC(=O)[C@H](CC(C)C)NC(=O)c1[nH]cnc1C(=O)N[C@H](CN)CC(C)C)NC(=O)c1nc[nH]c1C(=O)N[C@@H](Cc1ccccc1)C(=O)O,.,?,21.2µM,.,.,-
O=C(c1cccc(Cl)c1)n1nc(-c2ccco2)nc1NCc1cccs1,.,-,.,-,.,.
O=c1[nH]c(-c2ccccn2)nc2ccccc12,79µM,-,-,-,-,-
CN1CCN(CCC(=O)Nc2ccccc2)CC1,-,-,-,.,-,-
O=C(O)C1CSC(c2ccc3c(c2)OCO3)N1 (stereo unspecified),25.1µM,?,10.6µM,7.08µM,-[15.4 µM],-
COC(=O)c1ccccc1NC(=O)CCC(=O)N1CCOc2ccccc21,.,-,.,-,.,.
COc1cc(/C=N/Nc2nn3cnnc3c3ccccc23)ccc1O,40µM,-,-,79µM,-,-
COc1cc(/C=C2\SC(=S)N(CC(=O)Nc3ccccn3)C2=O)cc(OC)c1OC,-,-,-,?,-,-
CC[C@@H](C)C(N)C(=O)O (stereo partly specified),-,-,.,-[12.7 µM],.,.
CCCCC1=CC2=C(c3ccco3)C(=O)C(C)(OC(=O)c3ccc(OC)cc3)C(=O)C2=CN1CC1CC1 (stereo unspecified),-,-,-,?,-,-
O=c1c2cc(NC(=S)NCc3ccccn3)ccc2nc2n1CCCCC2,-,-,-,39.8µM,-,-
C/C(CC(=O)Nc1ccccc1C(F)(F)F)=N\NC(=O)c1cnccn1,.,-,-,.,.,-
COc1cccc(/C=N/Nc2ncnc(N)c2[N+](=O)[O-])c1OC,45µM,-,-,?,-,-
O=c1c2c(-c3ccccc3)csc2nc2c3ccccc3c(NCCN3CCOCC3)nn12,35µM,-,-,?,-,-
SMILES,Sfp PPTase inh,VDR inhibitor,PLK1 PBD block,G9a block,MmCpn inh,CCT modulator
COc1ccc(Cn2nnnc2C(c2ccccc2OC)N2CCC(C(N)=O)CC2)cc1 (stereo unspecified),-,-,-,-[12.7 µM],-,-
O=C1C(=O)N(CCN2CCOCC2)C(c2ccc(Cl)c(Cl)c2)/C1=C(/O)c1ccc2c(c1)OCO2 (stereo unspecified),-,-,-,?,-,-
COc1ccc(Nc2nc3c(S(=O)(=O)c4ccc(C)cc4)nnn3c3ccsc23)cc1Cl,.,-,.,-,.,.
Cc1ccc(NC(=O)c2cc(S(=O)(=O)N3CCC4(CC3)OCCO4)ccc2F)cc1Cl,.,-,.,-,.,.
CC1=C(C(=O)OC2CCCC2)C(c2cccc(Cl)c2Cl)CC(=O)N1 (stereo unspecified),.,-,.,-,.,.
COC(=O)c1cc(NC(=O)c2nccnc2C(=O)O)cc(C(=O)OC)c1,56µM,-,-,45µM,-,-
CCc1c(C)sc(NC(=O)c2cc(C)no2)c1C#N,?,-,30µM,13µM,-,-
Cc1ccc(CN2C(=O)N/C(=C\c3ccc(-c4ccc(C(=O)O)cc4C)o3)C2=O)cc1,-,-,?,40µM,?,-
Cc1ccc(C(=O)C2=C(O)C(=O)N(c3ncccn3)C2c2cccc(Cl)c2)o1 (stereo unspecified),?,.,.,10µM,-,.
COc1ccc(-c2cccc(NS(=O)(=O)c3ccc(NC(C)=O)cc3)c2)nn1,.,-,.,-,.,.
O=C(O)c1cccc(N/N=C/C2=C(Cl)c3cc(Cl)ccc3SC2)c1,-,-,21µM,50µM,-,-
COc1ccc2[nH]cc(CCN=C(NC(=O)c3ccccc3F)Nc3nc(C)cc(C)n3)c2c1,.,-,.,-,.,.
CC(Sc1nc(-c2ccccc2)cc(C(F)(F)F)n1)C(=O)Nc1sc2c(c1C(N)=O)CCC2 (stereo unspecified),?,-,-,?,-,-
c1ccc(Nc2ncnc3ccc(-c4ccc5c(c4)OCO5)cc23)cc1,-,-,.,.,.,.
Cc1cc(C)n(-c2ccc(C(=O)Nc3ccc(N4CCOCC4)cc3)cc2)n1,-,-,-,56µM,-,-
Cc1ccc(S(=O)(=O)N2[C@@H](c3ccc(Cl)cc3)C(C(=O)O)=CC[C@H]2c2ccc(C(C)C)cc2)cc1,.,-,19µM,-[2.33 µM],-,-
COc1ccc(CNC(=O)c2cnc3sc(N4CCOCC4)nn3c2=O)cc1,.,-,.,-,.,.
CCOC(=O)N1CCc2c(sc3c2C(=O)NC(c2cc(OC)c(O)c(OC)c2)N3)C1 (stereo unspecified),.,-,.,17.8µM,.,.
CCCN1CCN(CCNC(=O)Nc2cc(C)ccc2OC)CC1,.,-,.,-,.,.
Cc1cccc(OCC(=O)NNC(=O)CCCCC(=O)NNC(=O)COc2cccc(C)c2)c1,-,-,-,-,-,-
CCCC1=Nc2cc(C(=O)N3CCCC3)ccc2Sc2ccc(C)cc21,-,-,27µM,-,-,-
CCCCCOCC1CC(C/C(C)=N/Nc2nc(-c3ccccc3)cs2)C(=O)O1 (stereo unspecified),70.8µM,?,21.2µM,39.8µM,-,-
Cn1c(-c2ccccc2)c[n+]2c1-c1ccccc1C2,-,-,-,-,-,-
CCOC(=O)c1ccc(S(=O)(=O)N2CCC(C(=O)OCC)CC2)cc1,-,-,-,-[2.33 µM],-,-
O=C(CCc1nc2ccccc2c(=O)[nH]1)Nc1ccc(F)cc1,-,-,-,-,-,-
Cc1ccc(C(=O)NNC(=S)NC(=O)c2ccc(Cl)cc2)cc1,-,-,-,40µM,-,-
CC(=O)c1coc2c1cc(O)c1ccccc12,-,-,-,-,-,-
O=C(N/N=C/c1ccc(O)c(O)c1)c1cc(-c2ccccc2)nc2ccccc12,-,-,-,45µM,-,-

# High-throughput results from PubChem BioAssay.
